MEKK3 PB1 HTS: raises or lowers MEK5 binding to the human MEKK3 PB1 domain; bead-based flow cytometry, Alexa488-MEK5 binding to MEKK3; actives lie on both sides; 0 = blocked by unlabeled MEK5, 100 = vehicle; binding response (% of control), % at 10 µM; hit rate 1.4% among 290,000; AID 1529;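 active means binding response more than 3 SD above or below the average of its plate-row segment, actives on both sides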;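 further: Alexa488 bead fluorescence after subtracting the streptavidin-only scavenger bead signal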
MEKK2wt PB1 HTS: raises or lowers MEK5 binding to wildtype human MEKK2 PB1 domain. Q9Y2U5. bead flow cytometry, Alexa488-MEK5 binding to MEKK2 WT; actives lie on both sides. binding response (% of control), % at 10 µM. hit rate 1.1% among 290,000. AID 1531; in the data active means binding response below about 67% or above about 130%
UBC13 inh: inhibitors of human UBC13 polyubiquitin chain formation. inhibition, % at 20 µM. TR-FRET. hit rate 0.47% among 330,000; in the data active means inhibition above about 45%, passing the limit was not always enough
Target sequence (P61088 whole entry, looked up): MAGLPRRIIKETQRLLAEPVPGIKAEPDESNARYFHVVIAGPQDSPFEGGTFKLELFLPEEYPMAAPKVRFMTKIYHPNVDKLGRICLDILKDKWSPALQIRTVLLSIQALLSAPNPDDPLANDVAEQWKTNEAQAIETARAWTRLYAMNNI
MEKK2mut PB1 HTS: signal of MEK5 binding to mutant human MEKK2 PB1 domain | bead flow cytometry, Alexa488-MEK5 binding to MEKK2 mutant | percent response, % at 10 µM | hit rate 0.35% among 290,000 | AID 1530; in the data active means percent response above about 24%, passing the limit was not always enough
MEKK2wt confirm: raises or lowers MEK5 binding to wildtype human MEKK2, retest; bead flow cytometry, Alexa488-MEK5 binding to MEKK2 WT; actives lie on both sides; AID 1892; hit rate 2.4% among 5,900; binding response (% of control), % at 10 µM; shares compounds with MEKK3 PB1 HTS; in the data active means binding response below about 16% or above about 210%; inactive means in between
MEKK2mut-MEK5: signal of MEK5 binding to mutant human MEKK2, retest | shares compounds with MEKK3 PB1 HTS | bead flow cytometry, Alexa488-MEK5 binding to MEKK2 mutant | percent response, % at 10 µM | hit rate 2% among 5,900; in the data active means percent response mostly above about 71%, no sharp cut-off; inactive means mostly below about 38%;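 further: higher means compound restores mutant binding toward wildtype level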
MEKK3-MEK5 inh: MEKK3-MEK5 PB1 inhibition, single concentration confirmation | binding response (% of control), % at 10 µM | bead flow cytometry, Alexa488-MEK5 binding to MEKK3; hits give low values | shares compounds with MEKK3 PB1 HTS | hit rate 1.8% among 5,900;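 active means binding response below 72% of control, or above a set upper limit, though filed actives all read lower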
Hits are given with their value; - = inactive; . = not tested or not shown; [ ] = remark or other dose. Shown are actives, neighbours in structure and some others; about 2.3% of the full set was active somewhere.

SMILES	MEKK3 PB1 HTS	MEKK2wt PB1 HTS	UBC13 inh	MEKK2mut PB1 HTS	MEKK2wt confirm	MEKK2mut-MEK5	MEKK3-MEK5 inh
O=C(Nc1ccc2nc3n(c(=O)c2c1)CCCC3)c1cc([N+](=O)[O-])ccc1F	-	-	-	-	.	.	.
CN(Cc1ccc(OCC(O)CN(C)Cc2ccccc2)cc1)Cc1nccn1C (configuration not stated)	-	-	-	-	.	.	.
Cc1cccc(NC(=O)CN2CCN(CC(=O)Nc3cccc(C)c3)CC2)c1	82[inhibitor]	-	-	-	-	-	-
COCCCNC(=S)NNC(=O)c1ccoc1C	74[inhibitor]	-	-	-	-	-	-
Cc1ccc(/C=C2\CCC3=C2OC(N)=C(C#N)C3c2ccc(C)cc2)cc1 (configuration not stated)	-	-	-	108.0	-	-	-
CCN1/C(=C/c2ccc3cccc(C)c3[n+]2CC)Sc2ccccc21	-	40.0[inhibitor]	-	-	-	-	-
Cc1ccc(Nc2nc(N)c3ccccc3n2)cc1Cl	-	152.0	-	-	-	-	-
C#CCOCCOCCOCCNc1nc(N2CCOCC2)nc(N2CCN(C(=O)[C@H](Cc3cc4ccccc4[nH]3)n3cc([C@@H](N)Cc4ccc(O)cc4)nn3)CC2)n1	-	-	-	-	.	.	.
Cc1cc(C)n(CC(O)Cn2ccc3ccccc32)n1 (configuration not stated)	-	-	-	-	.	.	.
CCN(CC)S(=O)(=O)c1ccc(OCC(=O)NC(=O)c2ccccc2OC)c([N+](=O)[O-])c1	-	-	-	-	.	.	.
CCCc1nc(SCC(=O)Nc2nnc(CC)s2)c2c(C)c(C)sc2n1	122	-	-	-	-	-	-
COc1ccc(/C=N\NC(=O)CC(=O)Nc2cccc(Cl)c2)cc1OC	73[inhibitor]	-	-	-	-	-	-
CCc1ccccc1NC(=O)CSc1nc2n[nH]c(C)c2c(=N)n1-c1cccc(OC)c1	-	140	-	-	-	-	-
N=c1c2c(-c3ccccc3)c(-c3ccccc3)n(Cc3ccco3)c2ncn1Cc1ccco1	-	152.0	-	41.0	-	-	-
Cc1cc(C)n2nc(Nc3ccccc3)cc2n1	81.0[inhibitor]	-	-	-	-	-	-
COc1ccccc1NC(=O)c1ccc(NS(=O)(=O)c2cccc3cccnc23)cc1	-	-	-	-	.	.	.
CCOc1cccc(N(C(=O)CNC(=O)c2ccco2)C(C(=O)NCC2CCCO2)c2ccccc2)c1 (configuration not stated)	-	-	-	-	.	.	.
CC[n+]1c(/C=C/N(C)c2ccccc2)oc2ccccc21	72[inhibitor]	-	-	-	-	-	-
O=C(NCCc1ccccc1)c1ccc2nc(N3CCOCC3)sc2c1	-	-	-	-	.	.	.
COc1ccc(CCN2C(=O)CCC2(C)C(=O)NC2CCCC2)cc1OC (configuration not stated)	35[inhibitor]	45[inhibitor]	-	-	-	-	-
CCOc1ccc2c(c1)c(N=NC(=N)N)c(O)n2C	128	-	-	-	-	-	-
CCCNC(=O)c1onc(CSc2ccc(F)cc2)c1C(=O)NCC1CC1	.	.	-	.	.	.	.
CCOc1ccc(-c2cnc(NCc3cccc4ccccc34)n2CCOC)cc1	-	192.0	-	-	-	-	-
NNc1nc2sc3c(c2c(=O)n1Cc1ccccc1)CCC3	-	-	-	-	.	.	.
COC(=O)CCC(=O)OC1(C)C(=O)C2=CN(C3CC3)C(c3ccc(OC)cc3)=CC2=C(Br)C1=O (configuration not stated)	-	2.0[inhibitor]	-	-	-	-	-
SMILES	MEKK3 PB1 HTS	MEKK2wt PB1 HTS	UBC13 inh	MEKK2mut PB1 HTS	MEKK2wt confirm	MEKK2mut-MEK5	MEKK3-MEK5 inh
Cc1noc(C)c1NC(=O)N(C)C[C@H]1Oc2ccc(NS(=O)(=O)c3ccc(F)cc3)cc2C(=O)N([C@H](C)CO)C[C@@H]1C	.	.	-	.	.	.	.
Cc1c(NC(=O)c2ccc(S(=O)(=O)Nc3ccccc3F)cc2)c(=O)n(-c2ccccc2)n1C	.	.	-	.	.	.	.
COc1ccc(C2C(C#N)=C(N)Oc3cc(O)ccc32)cc1OC (configuration not stated)	-	-	-	-	.	.	.
Cc1ccc(C(=O)C(C)OC(=O)c2nc(Cl)ccc2Cl)cc1 (configuration not stated)	-	-	-	-	.	.	.
CN(Cc1ccco1)C(=O)CSc1nn2c(=O)c(C(C)(C)C)nnc2s1	.	.	-	.	.	.	.
COc1ccc(-n2ncc3c2CC(C)(C)CC3NC(=O)CCCN2CCCC2=O)cc1 (configuration not stated)	-	-	-	-	.	.	.
Cc1cn(CCC(=O)Nc2ccc(N3CCOCC3)cc2)c2ccccc12	128	-	-	-	-	-	-
Cc1ccc(S(=O)(=O)Nc2cc(Cl)ccc2-n2cncn2)cc1	.	.	-	.	.	.	.
O=C(Cn1nc(Cl)nc1Cl)c1ccccc1	-	-	-	-	.	.	.
Cc1ccc2cc(CN(CCN3CCOCC3)Cc3nnnn3Cc3ccco3)c(=O)[nH]c2c1C	2.0[inhibitor]	2.0[inhibitor]	.	-	-	-	-
O=C(CCNC(=O)c1ccc(Br)cc1)NNC(=O)c1ccccc1	.	.	-	.	.	.	.
Cc1ccc(NC(=O)c2nc[nH]c2C(=O)N[C@H](C)c2ccccc2)cc1	.	.	-	.	.	.	.
Cc1ccc(S(=O)(=O)N2CCN(C(=O)/C=C/c3ccccc3)CC2)cc1C	.	.	-	.	.	.	.
Cc1cccnc1NC(=O)C(C)N1C(=O)c2ccccc2C1=O (configuration not stated)	131.0	-	-	-	-	-	-
Cc1nc(NC(=O)c2ccccc2)sc1-c1csc(NCCc2ccccc2)n1	49.0[inhibitor]	-	-	-	-	-	-
CCc1ccc(OCC(=O)NC(=S)Nc2ccc(C(C)=O)cc2)c(Br)c1	.	.	-	.	.	.	.
CC(=O)c1ccc(NS(=O)(=O)c2ccc3ccccc3c2)cc1	73[inhibitor]	-	-	-	-	-	-
Cc1cccc(NC(=O)CN2C(=O)N/C(=C/c3ccc(C)o3)C2=O)c1	129	-	.	-	-	-	-
c1ccc(CSc2nnc3ccc(-c4cccs4)nn23)nc1	-	-	-	197	-	-	-
Cc1cccc(NC(=O)CC2CCC2)c1	2.0[inhibitor]	-1.0[inhibitor]	-	-	-	-	-
Cc1noc(C)c1C(=O)OCC(=O)Nc1ncc(C(F)(F)F)cc1Cl	.	.	-	.	.	.	.
CCn1ncc(CN2CCCC(C(=O)Nc3cccc(-c4cc5ccccc5[nH]4)c3)C2)c1C (configuration not stated)	-	161	-	24	-	-	-
NCC(c1ccc(Cl)cc1Cl)c1c[nH]c2ccccc12 (configuration not stated)	-	141	-	-	-	-	-
FC(F)(F)c1cccc(NC(=S)NNC(=S)Nc2cccc(C(F)(F)F)c2)c1	-	-	-	-	.	.	.
Cc1ccc2c(c1)c1c(n2CC(O)Cn2c(C)nc3ccccc32)CCCC1 (configuration not stated)	-	-	-	27.0	-	-	-
CCC(=O)NCCNc1ccc([N+](=O)[O-])cn1	74[inhibitor]	-	-	-	-	-	-
